Bioassay records deposited in PubChem BioAssay by several laboratories.
CYP2C9 inh = blockers of cytochrome P450 2C9 activity – biochemical, luminescence, ADME assay, primary screen. CYP2C9 Supersomes, luciferin-H conversion. inhibition, % at 5 µM. 20% of 96,000 active. AID 777, 2007;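 active means blocking of liver enzyme CYP2C9 beyond about 50% at 5 µM, limit read from the data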
Target sequence (P11712 whole entry, looked up): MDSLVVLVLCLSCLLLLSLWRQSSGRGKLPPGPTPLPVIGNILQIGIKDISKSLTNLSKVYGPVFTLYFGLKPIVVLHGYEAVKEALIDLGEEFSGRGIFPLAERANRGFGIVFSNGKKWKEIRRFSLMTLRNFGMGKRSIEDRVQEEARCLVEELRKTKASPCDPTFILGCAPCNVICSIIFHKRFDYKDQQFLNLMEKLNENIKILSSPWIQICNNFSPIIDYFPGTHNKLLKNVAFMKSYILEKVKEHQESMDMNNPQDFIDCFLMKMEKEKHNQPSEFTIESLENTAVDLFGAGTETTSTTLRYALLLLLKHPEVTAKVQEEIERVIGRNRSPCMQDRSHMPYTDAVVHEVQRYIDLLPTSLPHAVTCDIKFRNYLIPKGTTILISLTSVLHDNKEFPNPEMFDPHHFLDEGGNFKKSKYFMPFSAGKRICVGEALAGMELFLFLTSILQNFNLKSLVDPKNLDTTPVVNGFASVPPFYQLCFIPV
CYP2C19 act = human CYP2C19 activators, primary screen, biochemical, luminescence. Cytochrome P450 2C19 (Homo sapiens), P33261. recombinant CYP2C19, luciferin-H EGE luminescence; active compounds read high; 0 = fully inhibited enzyme, 1 = untreated enzyme. activation factor at 5 µM. 96,000 tested, under 10 active. AID 1025, 2008;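 active means activation factor of at least 2 at 5 µM in the primary screen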;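 further: 0 = wells with 2.5 mM tranylcypromine and 1 = vehicle-only wells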
EphB4 antag = EphB4-ephrin-B2 interaction antagonists, primary screen, biochemical, TNYL-RAW peptide probe, fluorescence polarization. EphB4 LBD / TNYL-RAW-Alexa532 peptide. inhibition, % at 7 µM. 0.15% of 97,000 active. AID 720, 2007;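 active means inhibition above the screen-wide mean inhibition plus 3 SD, cut at about 15% in these data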;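 further: 0% = DMSO wells and 100% = excess unlabeled TNYL-RAW peptide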
CYP2C9 activ = human CYP2C9 activators, primary screen, biochemical, luminescence. activation factor at 5 µM. recombinant CYP2C9, luciferin-H conversion; active compounds read high; factor 1 = untreated enzyme, 0 = blocked. Cytochrome P450 2C9 (Homo sapiens), P11712. AID 1024, 2008. 1.4% of 96,000 active;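 active means activation factor of 2 or more for CYP2C9 at a 5 µM dose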;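 further: 0 = sulfaphenazole-blocked wells and 1 = vehicle-only wells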
CYP2C19 inhib = blockers of cytochrome P450 2C19 activity – biochemical, luminescence, ADME assay, primary screen; P33261; CYP2C19 Supersomes, luciferin-H EGE luminescence, 30 min; inhibition, % at 5 µM; 21% of 96,000 active;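 active means CYP2C19 inhibition above a set limit at 5 µM in the primary screen, cut at about 50% in these data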;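 further: plate controls were negative control wells for no effect and 2.5 mM tranylcypromine positive control for full effect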
Active calls of the source: *; . = no result given. This is a sample that favours compounds with a hit; in the whole collection about 27% have one here.

SMILES	CYP2C9 inh	CYP2C19 act	EphB4 antag	CYP2C9 activ	CYP2C19 inhib
CC(C)CC(=O)NC(=S)NCCc1ccccc1	36	0.7	16*	0.6	34
Cc1ccc(NC(=O)CSC2=C(C#N)C(c3ccco3)CC(=O)N2)cc1 (stereo not drawn)	50	0.2	5	0.5	81*
CCOC(=O)c1ccc(COC(=O)CCc2nc3ccccc3[nH]c2=O)o1	16	0.8	-4	0.8	22
Cc1ccc(S(=O)(=O)N2CCN(C(=O)N(C)C)CC2)cc1C	-68	0.4	-7	1.7	56*
O=C(Nc1nc(-c2ccc3c(c2)OCO3)cs1)C1CC1	48	0.7	.	0.5	33
Cc1cc(Cl)ccc1Oc1ncc(-c2ccc(Cl)cc2)cn1	3	0.8	2	1	24
Cn1cnnc1SCC(=O)c1ccc2c(c1)OCCO2	-20	1.1	4	1.2	-13
O=C(C1CCC(C(=O)N2CCc3ccccc32)CC1)N1CCc2ccccc21 (stereo not drawn)	-69	1.1	1	1.7	-12
COc1ccc(C2C3=C(Nc4ncnn42)c2ccccc2CCC3)cc1 (stereo not drawn)	68*	0.1	-2	0.3	92*
CCCc1cc(=O)oc2cc3occ(C)c3cc12	76*	0.3	-9	0.2	71*
O=C1C2Sc3[nH]c(=O)sc3C(c3ccccc3)C2C(=O)N1c1ccccc1 (stereo not drawn)	18	0.4	-6	0.8	57*
COc1ccccc1NC(=O)CSc1nc(N)cc(N)n1	-73	0.3	3	1.7	72*
COc1ccc(NC(=O)NCCCN2CCCC2=O)c(OC)c1	9	0.5	3	0.9	54*
CCCCOc1ccc(-c2nnn(C(C)C(=O)OCC)n2)cc1 (stereo not drawn)	68*	0.5	2	0.3	49
COc1ccc(C2Nc3ccccc3C(=O)N2Cc2ccco2)cc1CN1C(=O)c2ccccc2C1=O (stereo not drawn)	85*	0.3	0	0.2	74*
Nn1c(SC/C=C/c2ccccc2)nnc1-c1cccnc1	-19	1.1	-6	1.2	-12
CCOC(=O)NC(Nc1sc2c(c1C(N)=O)CCCC2)(C(=O)OCC)C(F)(F)F (stereo not drawn)	28	0.8	-3	0.7	19
Cc1cc2c3c(ccc(C)c3n1)N=CN2c1ccccc1	56*	0.6	4	0.4	39
CCC(C)(C(=O)NC1CCCC1)N(Cc1ccco1)C(=O)c1ccc2c(c1)OCO2 (stereo not drawn)	21	0.6	2	0.8	38
O=C(CCSCCC(=O)N1CCCC1)N1CCCC1	21	1	-5	0.8	1
COc1ccccc1N(CC(=O)NCCc1ccccc1)S(C)(=O)=O	18	0.6	3	0.8	38
CCCCS(=O)CC(O)COc1ccc(C(C)(C)C)cc1 (stereo not drawn)	8	0.4	7	0.9	58*
O=C(O)CC1Sc2ccccc2NC1=O (stereo not drawn)	-36	1.1	.	1.4	-12
O=C(CS(=O)CC(=O)N(CC(=O)NC1CCCC1)c1ccc2c(c1)OCCO2)Nc1ccc(F)cc1 (stereo not drawn)	3	0.9	9	1	11
CC(C)NC(=O)CCS(=O)(=O)c1cccc2nonc12	-39	0.8	-1	1.4	15
SMILES	CYP2C9 inh	CYP2C19 act	EphB4 antag	CYP2C9 activ	CYP2C19 inhib
Nn1c(SCC(=O)N2CCN(S(=O)(=O)c3ccc(Cl)cc3)CC2)nnc1-c1cccs1	50*	0.6	-2	0.5	36
O=C(CCS(=O)(=O)c1cccc2nsnc12)N1CCN(Cc2ccc3c(c2)OCO3)CC1	5	0.9	-1	0.9	6
CCS(=O)(=O)N1CCN(c2ccccn2)CC1	20	0.8	2	0.8	24
CCCCN(CC)CCCNC(=O)c1cc2cc3ccc(OC)cc3nc2o1	18	1	-5	0.8	-4
Cc1cccc(NC(=O)C2CCN(S(=O)(=O)c3cccc4cccnc34)CC2)n1	-128	0.2	0	2.3*	78*
N#CCC(CNc1ncc(C(F)(F)F)cc1Cl)OC(=O)c1ccc(Cl)cc1Cl (stereo not drawn)	50*	0.7	-2	0.5	30
COc1ccc(-n2c(SCC#N)nnc2-c2ccc(NS(=O)(=O)c3ccc(C)cc3)cc2)cc1	94*	0.1	.	0.1	90*
COc1ccc(C(=O)CSc2nnc(CNc3nc(-c4ccccc4)cs3)n2C)cc1	62*	0.4	-3	0.4	64*
COc1ccc(C)cc1NC(=O)C1CC(=O)N(Cc2ccco2)C1 (stereo not drawn)	17	0.6	-6	0.8	36
Cc1[nH]c2ccccc2c1SCC(=O)N1CCN(c2ccccc2)CC1	5	0.5	-5	0.9	49
CNC(=S)N/N=C/c1ccc(C(C)C)cc1	.	.	2	.	.
C=C(C)CSc1nnc2[nH]c(=O)cc(N)n12	.	.	6	.	.
CC(C)c1ccc(C2CC(=O)N3CN(Cc4ccco4)CSC3=C2C#N)cc1 (stereo not drawn)	73*	0.7	6	0.3	28
Cc1ccc(OCC(O)CN2CCN(c3ccccc3)CC2)cc1 (stereo not drawn)	-20	1	4	1.2	-2
Cc1ccc(-c2noc(CN(C(=O)c3cccc(Br)c3)C(C)C)n2)cc1	87*	0.2	3	0.1	82*
Cc1nc(NS(=O)(=O)c2ccccc2C)c2c3c(sc2n1)CCC3	26	1	3	0.7	2
CCOC(=O)c1cc2c(C)n(-c3ccc(OCC)cc3)c(C)c2ccc1=O	20	0.4	8	0.8	64*
CC1CCC(C(C)C)C(OC(=O)CSc2nnc(N)s2)C1 (stereo not drawn)	40	0.3	2	0.6	66*
COC(=O)c1c(-c2ccc(F)cc2)noc1N	4	0.9	-6	1	8
O=C(COc1ccc(Br)cc1)N1CCCCCC1	31	0.1	-5	0.7	94*
CCOC(=O)Nc1ccc2c(c1)N(C(=O)OCCN(C)C)c1ccccc1CC2	6	1	-2	0.9	-2
COc1ccc(S(=O)(=O)Nc2ccc3c(c2)OCO3)cc1	56*	0.1	3	0.4	93*
Cc1ccc2c(c1)NC(=O)C(CC(=O)NC1CCCCC1C)O2 (stereo not drawn)	-23	0.9	-8	1.2	6
Nc1nc(CN2CCN(c3ccccn3)CC2)nc(Nc2ccc(F)cc2)n1	11	0.9	-11	0.9	6
CCCN(Cc1ccccc1)C(=O)Nc1ccc2c(c1)nnn2C	36	0.7	-1	0.6	34
O=C(NCC1CCCO1)Nc1cccc(Cl)c1 (stereo not drawn)	17	0.6	-2	0.8	38
